Assay outcomes from PubChem.
DT40 TDP1 no CPT – qHTS for Inhibitors of human tyrosyl-DNA phosphodiesterase 1 (TDP1): qHTS in cells in absence of CPT; DT40 Tdp1-/- hTDP1 cells, no CPT, ATP luminescence, 48 h; Potency, µM (titrated, usually from 46.2 µM), hits mostly inhibitors; 420,000 tested, 15% active; AID 686978, 2013; further: nearly all actives have a fitted effect of over 55% in size
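Camptothecin absent (DMSO only). Human TDP1-complemented DT40 knockout cells, 400 cells/well, 37 °C for minimum 48 hr; ATP measured via CellTiter-Glo, 30 min dark incubation, luminescence.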
12-LOX inh – ALOX12 (human) lipoxygenase inhibition; P18054; purified 12hLO, xylenol orange hydroperoxide absorbance; Potency, µM (doses to about 108 µM), most hits filed as inhibitors; 580,000 tested, 1.1% active; AID 1671190
Target sequence (P18054 whole entry, looked up): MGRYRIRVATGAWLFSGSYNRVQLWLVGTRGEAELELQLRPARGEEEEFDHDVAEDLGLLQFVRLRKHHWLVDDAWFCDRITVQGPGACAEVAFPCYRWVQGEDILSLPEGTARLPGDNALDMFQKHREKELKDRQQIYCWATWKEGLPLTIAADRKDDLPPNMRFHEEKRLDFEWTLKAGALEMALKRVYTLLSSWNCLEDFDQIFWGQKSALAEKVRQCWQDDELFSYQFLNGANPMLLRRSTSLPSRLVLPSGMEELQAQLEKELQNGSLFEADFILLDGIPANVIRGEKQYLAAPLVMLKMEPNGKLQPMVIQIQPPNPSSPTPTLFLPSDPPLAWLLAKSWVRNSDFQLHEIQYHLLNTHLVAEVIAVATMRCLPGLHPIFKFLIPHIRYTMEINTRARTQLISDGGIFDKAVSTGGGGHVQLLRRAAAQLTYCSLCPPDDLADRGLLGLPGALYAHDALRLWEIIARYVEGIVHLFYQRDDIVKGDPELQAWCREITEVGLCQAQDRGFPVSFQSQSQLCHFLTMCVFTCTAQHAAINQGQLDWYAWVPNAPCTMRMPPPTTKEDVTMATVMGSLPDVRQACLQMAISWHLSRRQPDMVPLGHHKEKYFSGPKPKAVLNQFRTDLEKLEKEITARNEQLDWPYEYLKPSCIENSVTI
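Purified human 12hLO (150 nM final) in 25 mM Hepes, 0.01% Triton X-100, pH 7.0 was preincubated 15 min at room temperature with compound. Then 40 uM arachidonic acid was added, 30 min. Hydroperoxide was read by Fe-XO absorbance ratio 573/405 nm.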
IL1B secr inh – inflammasome signaling inhibition, IL-1 beta readout. AID 743279. THP-1 LPS/ATP IL-1B secretion, AlphaLISA, 16 h; active compounds read low. activity change, % at 57.5 µM. 360,000 tested, 4.7% active; in the data active means activity change below about -50%; inconclusive means mostly about -30% to -49%
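THP-1 cells pretreated 1 hr with compounds (up to 57.5 uM final), then stimulated with LPS (250 ng/mL final) plus ATP (1.25 mM final); secreted IL-1B measured by AlphaLISA after 16 hr, decreased signal indicating inhibition.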
DT40 TDP1 CPT – DT40-hTDP1 cell growth loss with CPT; chicken DT40 Tdp1-/-;hTDP1 cells + 20 nM CPT, ATP luminescence, 48 h; Potency, µM (titrated, usually from 46.2 µM), most hits filed as inhibitors; 420,000 tested, 12% active; further: nearly all actives have a fitted effect of over 55% in size
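Chicken DT40 Tdp1-/- cells complemented with human TDP1, 400 cells/well, exposed to compounds plus 20 nM camptothecin for at least 48 h at 37 C; viability read as ATP content by CellTiter-Glo luminescence.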
HT1080-NT tox – kills 2HG-producing HT-1080-NT fibrosarcoma cells; HT-1080-NT fibrosarcoma viability, CellTiter-Glo ATP luminescence, 48 h; Potency, µM (series often up to 46.1 µM), actives largely listed as cytotoxic; 360,000 tested, 1.6% active;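 further: NT is the 2HG producing partner of a matched IDH1 knockdown line; nearly all actives have a fitted effect of over 55% in size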
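Viability by CellTiter-Glo luminescence after 48 h compound exposure at 37C of HT-1080-NT cells (750/well, RPMI, 5% FBS). % activity scaled between DMSO wells and medium-only wells, then curve-fitted and categorized by curve class.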
HT1080 IDH1KD tx – HT-1080 IDH1 knockdown cell toxicity (counter line); HT-1080 IDH1 knockdown viability, ATP luminescence, 48 h; Potency, µM (titrated, usually from 46.1 µM), hits mostly cytotoxic; 360,000 tested, 2% active; AID 686971
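In this qHTS, HT-1080 cells depleted of IDH1 are exposed for 48 h at 37 °C to compound titrations. Toxicity is scored from CellTiter-Glo luminescence, with DMSO as full viability and medium alone as none.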
Numbers stand for hits; . = inactive; ? = inconclusive; / = no result given; ! = a repeat was not active; [ ] = dose if it differs, or a comment. The full list was thinned out, with hits kept by preference. Unless noted, the call rests on the fitted dose curve; in most records, active means well fitted curve in the direction sought with a large enough effect; inconclusive means small, poorly fitted or top-dose-only effect, or another doubt; inactive means no such curve, though single readings can be large; an effect the other way counts as inactive or inconclusive.

SMILES	DT40 TDP1 no CPT	12-LOX inh	IL1B secr inh	DT40 TDP1 CPT	HT1080-NT tox	HT1080 IDH1KD tx
COc1ccc(C/C(C)=N/NC(=S)Nc2ccc(C)c(C)c2)cc1	16.4µM	?	.	16.4µM	.	.
CC(C)(C)c1ccc(CNc2ccc([N+](=O)[O-])cn2)cc1	23µM	.	.	?	.	.
CN(C)C(=O)CC(NC(=O)NCc1ccccc1)c1ccccc1 (stereo unspecified)	/	.	/	/	/	/
Cc1ccc(C(=O)Nc2ccsc2C(=O)O)cc1	14.6µM	.	.	?	.	.
Cc1ccccc1/C=C1\C(=O)Nc2ccc(F)cc21	?	.	.	.	?	.
CC(C)Nc1cc(N2CCN(C3CCCCC3)CC2)c2noc3c2c1C(=O)c1ccccc1-3	?	.	/	?	/	/
O=C(CN1CCCNCC1)N1CCCC1	/	.	/	/	/	/
COc1cccc(-c2c(C(=O)N/N=C/c3ccsc3)nnn2-c2nonc2N)c1	.	.	.	.	.	.
CCn1ncc(C2=NOC(C(=O)Nc3cccc(C(C)=O)c3)C2)c1C (stereo unspecified)	20.6µM	.	.	?	.	.
CCCC(=O)NCCCc1nc2ccccc2n1C	.	.	.	.	.	.
Nc1c(Cl)cc(C2=NCCn3c2c2ccc([N+](=O)[O-])cc2[n+]3[O-])cc1Cl	5.8µM	?	.	1.8µM	.	.
Cn1c(=O)c2cc(NC(=O)OCCF)ccc2n1Cc1cccc(C(F)(F)F)c1	23µM	.	.	23µM	.	.
COc1ccc(C(=O)N2CCC3(CCCN(CC(C)C)C3)CC2)cc1	.	.	/	.	/	/
CC(C)N(Cc1ccccc1)C(=O)c1nc(-c2ccc(Cl)cc2)n2c1CCCCC2	18.4µM	?	/	9.2µM	/	/
Cc1ccn2c(Nc3ccccc3)c(-c3c[nH]c4ccccc34)nc2c1	?	?	/	16µM	/	/
Cc1cccc(NCc2cc(Cl)cc(Cl)c2O)n1	.	.	-51	.	?	.[9.24 µM]
Cn1c(COc2ccccc2)nnc1SCC(=O)NC1CCCC1	.	.	.	.	.	.
COC(=O)C1=C(C)N(Cc2ccccc2)C(=NCc2cc(OC)c(OC)c(OC)c2)N[C@H]1c1cccc(F)c1	8.2µM	/	?	12µM	.	.
NC(N)=N/N=C(\N=Nc1ccccc1)c1ccc(Cl)cc1	13µM	?	-113	13µM	?	.
CCOC(=O)C1=C(N)Oc2cc(O)ccc2C1c1ccc(Br)cc1 (stereo unspecified)	.	25µM!	.	.	.	.
COc1ccccc1/C=N/NC(=O)c1nnn(-c2nonc2N)c1-c1ccccc1	.	.	.	.	.	.
O=c1cc(-c2ccco2)oc2ccc(Cl)cc12	.	.	.	.	.	.
CCOc1ccc(CCNc2nc3c(-c4ccc(C)cc4)nnn3c3ccccc23)cc1OCC	?	.	/	.	/	/
CCCCn1c(NC(=O)C2CCCCC2)nc2ccccc21	?	.	.	?	.	.
COc1ccccc1CNC(=O)c1cc2c(N3CCCC3)nc(C)cn2n1	/	.	/	/	/	/
O=[N+]([O-])c1cc(C(F)(F)F)cc([N+](=O)[O-])c1NN=C1CCCCC1	23.1µM	?	.	?	.	.
